According to PubChem BioAssay (NCATS):
Results filed as inconclusive are left out. Entries that show only a call come without a potency. Unmarked numbers belong to inactive results. Calls of active or inactive are those of the source. The call rests on the fitted dose curve; in most records, active means well fitted curve in the direction sought with a large enough effect; inconclusive means small, poorly fitted or top-dose-only effect, or another doubt; inactive means no such curve, though single readings can be large; an effect the other way counts as inactive or inconclusive. Numbered stars: 1 amine (or outer) side, 2 acyl side, 3 side chain; on linkers, the order of the positions; unused ones are H or OH. Square brackets hold non-standard residues; d marks the D form. Peptide text beside a SMILES is read from it. X2 = CC(C)=CCc1cc(C(O)C(N[*:1])C(=O)[*:2])ccc1O

Key:
[1] = target: Cellular tumor antigen p53 (Homo sapiens) (UniProt P04637); test: Primary qHTS for small molecule compounds that upregulate eGFP-tagged delta133p53alpha (in N-terminal) cells. (AID 2060322); conditions: NCI-H358 eGFP-delta133p53alpha fluorescence, 24 h; activation: stronger effect = higher value; further: nearly all actives have a fitted effect of over 75% in size; further: potency means the concentration at half of the fitted maximal effect
In short: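 NCI-H358 cells pre-induced 24 h with 10 ng/ml doxycycline to express N-terminal eGFP-delta133p53alpha, then dosed 24 h at 37C without doxycycline; fixed, Hoechst-stained, GFP intensity by laser scanning cytometry, normalized to DMSO (0%) and 57.5 uM 5-azacytidine (100%).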

[2] = target: Aldehyde dehydrogenase, mitochondrial (Homo sapiens) (UniProt P05091); test: qHTS for Inhibitors of the Aldehyde Dehydrogenase Family (ALDH2) Primary screen (AID 2061308); conditions: ALDH2 enzyme inhibition qHTS, 1536-well; series mostly up to 56 µM; further: nearly all actives have a fitted effect of over 55% in size
[3] = target: Retinaldehyde dehydrogenase 3 (Homo sapiens) (UniProt P47895); test: qHTS for Inhibitors of the Aldehyde Dehydrogenase Family (ALDH1A3) Primary screen (AID 2061315); conditions: ALDH inhibition qHTS; series mostly up to 56 µM

Cellular tumor antigen p53 (Homo sapiens), sequence (P04637 whole entry, looked up): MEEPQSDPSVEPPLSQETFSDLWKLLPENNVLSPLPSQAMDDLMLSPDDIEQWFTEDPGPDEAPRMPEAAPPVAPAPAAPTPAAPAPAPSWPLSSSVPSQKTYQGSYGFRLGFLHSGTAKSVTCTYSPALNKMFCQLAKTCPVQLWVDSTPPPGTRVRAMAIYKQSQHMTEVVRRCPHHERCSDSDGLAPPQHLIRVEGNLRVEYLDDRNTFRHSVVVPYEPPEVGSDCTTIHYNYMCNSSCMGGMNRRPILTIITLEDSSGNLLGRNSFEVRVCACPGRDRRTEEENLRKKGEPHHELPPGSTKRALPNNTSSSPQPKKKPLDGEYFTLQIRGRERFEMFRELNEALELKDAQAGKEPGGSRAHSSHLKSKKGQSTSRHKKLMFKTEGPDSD

SMILES | activation [1] [%] | Potency [2] | Potency [3] | activity change, negative = inhibition [2] | activity change, negative = inhibition [3] | Potency [1]
N#Cc1cc(-c2ccnc(Nc3ccc(N4CCOCC4)cc3)n2)ccc1OC1CCOCC1 | -18.8 | inactive | inactive | – | – | –
C/C=C(/C)C(=O)O[C@H]1[C@H](OC(=O)/C(C)=C\C)[C@@]23C(CC1(C)C)[C@]1(CCC4[C@@]5(C)CC[C@H](O[C@@H]6O[C@H](C(=O)O)[C@@H](O)[C@H](O[C@@H]7O[C@H](CO)[C@H](O)[C@H](O)[C@H]7O[C@@H]7O[C@@H](C)[C@H](O)[C@@H](O)[C@H]7O[C@@H]7OC[C@@H](O)[C@H](O)[C@H]7O)[C@H]6O[C@@H]6O[C@H](CO)[C@H](O)[C@H](O)[C@H]6O)C(C)(C)C5CC[C@@]4(C)[C@]1(C)C[C@H]2O)O[C@H]3O (stereo partly drawn) | -8.93 | – | – | -1.6% [at 11.2 µM] | -5.71% [at 11.2 µM] | –
C[C@@H](NC(=O)c1ccc(C#Cc2cccc(F)c2)cn1)C(C)(C)O | -4.33 | inactive | inactive | – | – | –
C=C1CCC[C@]2(C)CC/C(=C(/CO)C(=O)OC)C[C@@H]12 | 18.8 | inactive | inactive | – | – | –
COC(=O)CC1(O)C(=O)Nc2ccccc21 (stereo not drawn) | -1.79 | inactive | inactive | – | – | –
CC(C)c1ccc2c(c1)C(O)CC1C(C)(CO)CCCC21C (stereo not drawn) | -12.5 | inactive | inactive | – | – | –
CC(C#N)C(C)O[C@@H]1O[C@H](CO)[C@@H](O)[C@H](O)[C@H]1O (stereo partly drawn) | 24.1 | inactive | inactive | – | – | –
CC(C)(O)C1CCC2(C)CCCC(C)(O)C2C1 (stereo not drawn) | 2.68 | inactive | inactive | – | – | –
N#C/C(=C1\Nc2ccccc2S1)c1ccnc(NCCc2cccnc2)n1 | – | inactive | inactive | – | – | 19 µM (active)
CC1C(OC(=O)c2ccccc2)C(O)C2C(C(=O)O)=COC(OC3OC(CO)C(O)C(O)C3O)C12 (stereo not drawn) | -16 | inactive | inactive | – | – | –
O=C1OCC(c2ccccc2)=C1Cc1ccccc1 | -8.4 | inactive | inactive | – | – | –
CC(=O)N[C@H]1[C@H](O[C@H]2CC[C@]3(C)C4CC=C5[C@@H]6CC(C)(C)CC[C@]6(C(=O)O)[C@H](O)C[C@@]5(C)[C@]4(C)CC[C@H]3C2(C)C)O[C@H](CO)[C@@H](O)[C@@H]1O (stereo partly drawn) | 9.82 | inactive | inactive | – | – | –
CC(C)=CCc1cc(C(O)C2NC(=O)CNC(=O)C(Cc3c[nH]c4ccccc34)NC(=O)C3CCCN3C(=O)CNC(=O)C(C(C)C)NC(=O)CNC2=O)ccc1O (stereo not drawn) (cyclo(G[X2]GVGPW); configuration not given here) | -8.4 | inactive | inactive | – | – | –
CC1CCCCCCCc2cc(O)cc(O)c2C(=O)O1 (stereo not drawn) | -3.57 | inactive | inactive | – | – | –
CC12CCC3c4ccc(OC5OC(C(=O)O)C(O)C(O)C5O)cc4CCC3C1CCC2O (stereo not drawn) | 11.7 | inactive | inactive | – | – | –
CC1=C(C)C(=O)OC(C(C)C2C(O)CC3C4C5OC5C5(O)CC(OC6OC(CO)C(O)C(O)C6O)CC(O)C5(C)C4CCC32C)C1 (stereo not drawn) | -6.87 | inactive | inactive | – | – | –
C[C@H]1CC[C@@]2(OC1)O[C@H]1CC3C4CC[C@H]5C[C@@H](O[C@@H]6O[C@H](CO)[C@H](O[C@@H]7O[C@H](CO)[C@@H](O)[C@H](O[C@@H]8OC[C@@H](O)[C@H](O)[C@H]8O)[C@H]7O[C@@H]7O[C@H](CO)[C@@H](O)[C@H](O)[C@H]7O)[C@H](O)[C@H]6O)[C@H](O)C[C@]5(C)C4=CC(=O)[C@]3(C)[C@H]1[C@@H]2C (stereo partly drawn) | 6.11 | inactive | inactive | – | – | –
C=Cc1ccc(O[C@@H]2O[C@H](CO[C@@H]3O[C@@H](C)[C@H](O)[C@@H](O)[C@H]3O)[C@@H](O)[C@H](O)[C@H]2O)cc1 | 0.893 | inactive | inactive | – | – | –
Cc1cc(C(C)Nc2ccccc2C(=O)O)c2nc(N3CCOCC3)cc(=O)n2c1 (stereo not drawn) | 14.3 | inactive | inactive | – | – | –
COC(=O)CCC(=O)OC[C@]1(C)CCC[C@@]2(C)C3CC[C@]4(C)C=CC3(CCC12)C4 (stereo partly drawn) | -8.4 | inactive | inactive | – | – | –
C[C@@H]1O[C@@H](O[C@@H]2[C@@H](O)[C@H](O[C@@H]3[C@@H](O)[C@@H](O)[C@H](O[C@H]4[C@H](OC(=O)[C@]56CCC(C)(C)C[C@H]5C5=CCC7[C@@]8(C)C[C@H](O)[C@H](O[C@@H]9O[C@H](C(=O)O)[C@@H](O)[C@H](O)[C@H]9O)[C@@](C)(CO)C8[C@H](O)C[C@@]7(C)[C@]5(C)C[C@H]6O)O[C@@H](CO)[C@@H]4O)O[C@H]3C)OC[C@H]2O)[C@H](O)[C@H](O)[C@H]1O (stereo partly drawn) | 12.2 | – | – | 4.77% [at 11.2 µM] | -9.03% [at 11.2 µM] | –
